Laboratory results reported in PubChem BioAssay (Tox21).
Inconclusive results are not listed. Unmarked numbers belong to inactive results. The call rests on the fitted dose curve.

experiment: qHTS assay to identify small molecule agonists of H2AX - cell viability counter screen (AID 1224847); settings: CHO-K1 viability, CellTiter-Glo luminescence, 3 h; series mostly up to 154 µM; activity change, negative = cytotoxicity: at the top concentration;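 further: wild-type CHO-K1 cells; top concentration of the series differs between compounds; nearly all actives have a fitted effect of over 30% in size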
Summary of the method: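 For this counter screen, overnight-attached CHO-K1 cells received test compounds (15 concentrations, 0.76% DMSO final); 3 hr later at 37C, CellTiter-Glo reagent was added and luminescence recorded after 30 min at room temperature.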
On the % scale 0 is the no-effect control and ±100 the full control effect.

Compound	activity change, negative = cytotoxicity
Cc1ccc(Br)cc1	0.126%
Clc1ccc2c(c1)Nc1ccccc1S2	-7.17% [at 70.9 µM]
Cc1cc(O)c(Cl)cc1C	-5.29%
CCCCCCCCCCCCCCCC(=O)OC	-4.52% [at 31.6 µM]
N#CC1(N)CCCCC1	1.4%
CCOC(=O)c1ccc(N(C)C)cc1	-1.04%
CCCc1ccc(O)c(OC)c1	-3.74%
CCOC(=O)CN1CCCC1=O	-0.194% [at 70.9 µM]
Cc1cc2c(cc1CC(=O)c1sccc1S(=O)(=O)Nc1onc(C)c1Cl)OCO2	0.644% [at 70.9 µM]
COc1cc(OC)cc(OC)c1	1.12% [at 70.9 µM]
CC(C)C(=O)Nc1cccc(C2CN3CCSC3=N2)c1 (stereo unspecified)	-3.81% [at 70.9 µM]
CC1(C)S[C@@H]2[C@H](NC(=O)Cc3ccccc3)C(=O)N2[C@H]1C(=O)O (tested in a mixture with another compound)	8.27% [at 70.9 µM]
CCCCCCC(O)CO (stereo unspecified)	0.445%
CCO/C=C1\N=C(c2ccccc2)OC1=O	2.16%
O=P(O)(O)C(O)(Cc1cccnc1)P(=O)(O)O	-0.806% [at 70.9 µM]
CCOC(=O)COc1ccc2c(C)c(CCN(CC)CC)c(=O)oc2c1Cl	3.65% [at 70.9 µM]
Cc1ccccc1C#N	0.0387%
N#Cc1ccccc1C#N	0.251%
c1coc(Cn2cccc2)c1	0.979%
Cc1ccc2cccnc2c1	2.71%
CCOC(=O)CC	0.321%
COCc1nnc(-c2ccc[n+]([O-])c2)n1-c1c(Cl)c(Cl)cc2[nH]c(=O)c(=O)[nH]c12	-1.18%
COC(=O)c1c(C)cc(O)c(C)c1O	-12.5%
CC1=C(O)C(=O)CO1	4.17%
O=S(=O)(O)CC(O)CCl (stereo unspecified)	0.182%
CN(C)CCc1c[nH]c2ccc(C[C@H]3COC(=O)N3)cc12	-1.07% [at 70.9 µM]
